The list is not random: actives were taken first. Their share in the collection is about 3.2%.
bovine MsrA act = bovine methionine sulfoxide reductase A activation; purified bovine MsrA, absorbance read-out; activation, % at 10.6 µM; 0.3% of 360,000 active; AID 602163; in the data active means activation above about 7.5%;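 further: 0% = vehicle and 100% = reference activator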
DAGLB inhibitor = blocks human DAGLB lipase activity. Q8NCG7. HEK293T DAGLB membrane lysate, EnzChek fluorogenic substrate. inhibition, % at 5.17 µM. 0.059% of 340,000 active; in the data active means inhibition above about 34%;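 further: 0% = enzyme with vehicle and 100% = wells lacking enzyme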
Target sequence (Q8NCG7 whole entry, looked up): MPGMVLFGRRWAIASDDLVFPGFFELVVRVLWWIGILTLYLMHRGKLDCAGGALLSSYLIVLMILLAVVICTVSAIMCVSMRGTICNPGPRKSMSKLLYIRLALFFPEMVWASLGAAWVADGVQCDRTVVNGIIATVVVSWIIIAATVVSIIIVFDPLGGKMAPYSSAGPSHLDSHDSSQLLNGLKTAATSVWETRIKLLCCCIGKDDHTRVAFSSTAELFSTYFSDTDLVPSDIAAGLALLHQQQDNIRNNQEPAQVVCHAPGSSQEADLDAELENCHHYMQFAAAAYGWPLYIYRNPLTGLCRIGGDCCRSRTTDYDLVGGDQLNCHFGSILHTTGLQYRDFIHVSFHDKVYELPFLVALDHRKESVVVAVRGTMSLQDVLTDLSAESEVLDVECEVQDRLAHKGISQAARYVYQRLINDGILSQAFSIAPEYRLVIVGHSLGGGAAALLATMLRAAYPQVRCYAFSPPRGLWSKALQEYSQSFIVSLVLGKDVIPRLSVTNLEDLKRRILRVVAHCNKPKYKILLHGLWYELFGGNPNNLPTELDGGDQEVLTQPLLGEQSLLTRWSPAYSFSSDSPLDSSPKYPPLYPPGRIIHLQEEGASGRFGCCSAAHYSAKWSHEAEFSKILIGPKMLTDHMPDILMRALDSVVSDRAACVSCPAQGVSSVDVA
rCAG binder = r(CAG) repeat RNA binding; 1.3% of 370,000 active; inhibition, % at 3 µM; TO-PRO-1 dye displacement fluorescence;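 active means inhibition above the plate cutoff, the mean of all test compounds on that plate plus 3 SD, cut at about 35% in these data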;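 further: 0% = DMSO alone and 100% = 100 µM mitoxantrone as full dye displacement; higher means more dye released from RNA so lower well fluorescence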
MsrA inh = inhibits bovine methionine sulfoxide reductase A | 0.75% of 360,000 active | purified bovine MsrA, absorbance read-out | AID 651718 | inhibition, % at 15.5 µM;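 further: 0% = vehicle wells with enzyme and 100% = reference inhibitor wells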
DSG3 Ab inh = human desmoglein-3 autoantibody binding inhibition; P32926; DSG3-coupled beads, scFv-anti-DSG3-GFP binding, flow cytometry; stronger effect = lower value; binding (percent of control), % at 10 µM; 0.48% of 310,000 active;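 active means binding more than 3 SD below its plate's average and above zero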;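 further: hits lower antibody fragment binding to DSG3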
NadD inh = inhibitors of Staphylococcus aureus NadD; inhibition, % at 20 µM; purified NadD enzyme, colorimetric absorbance read-out; 0.78% of 360,000 active; in the data active means inhibition above about 26%
MsrA inh confirm = confirmation of bovine MsrA inhibitors; shares compounds with MsrA inh; purified bovine MsrA, absorbance read-out; inhibition, % at 15.5 µM; 41% of 2,300 active; AID 651822;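 further: coupled to thioredoxin reductase with NADPH and selenocystamine and DMSO as substrate; 0% = vehicle only and 100% = full effect of reference inhibitor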
rCAG binder conf = r(CAG) RNA repeat binding, confirmation; shares compounds with rCAG binder; TO-PRO-1 dye displacement fluorescence; inhibition, % at 3 µM; 70% of 4,300 active; AID 652065;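 active means inhibition above a per-plate cutoff, the mean inhibition of sample wells plus 3 SD, cut at about 35% in these data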;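 further: loss of TO-PRO-1 fluorescence as compound displaces dye from 1x1 AA loop RNA; 0% = DMSO only wells and 100% = 100 µM mitoxantrone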
dCAG dye counter = DNA CAG dye complex inhibition counter-screen. shares compounds with rCAG binder. d(CAG) DNA oligo TO-PRO-1 dye displacement, fluorescence. inhibition, % at 3 µM. 94% of 4,300 active. AID 652068;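 active means inhibition above its plate's cutoff, the mean test-well inhibition plus 3 SD, cut at about 4.8% in these data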;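 further: 0% = DNA dye mix with DMSO and 100% = 100 µM mitoxantrone; hits displace the dye from DNA and so lower well fluorescence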
An asterisk follows results filed as active; . = no result shown. Unless noted, no stated cut-off is given here; in the data, active means inhibition above about 4.5%; inactive means the rest.

SMILES | bovine MsrA act | DAGLB inhibitor | rCAG binder | MsrA inh | DSG3 Ab inh | NadD inh | rCAG binder conf | dCAG dye counter | others
COc1cc(/C=C2\SC(=S)N(C(Cc3ccccc3)C(=O)O)C2=O)ccc1O (stereo unspecified) | -8 | 7 | 45* | 2 | 93 | 0 | 34 | 7.9*
CCC(=O)N/N=C/c1ccc(-c2ccc(Cl)cc2)o1 | -4 | 0 | 1 | 4.8* | 113 | -9 | . | . | MsrA inh confirm=4
Cc1ccc(OCC(=O)N/N=C/c2cccn2C)cc1 | 0 | -1 | 0 | 2 | 110 | -4 | . | .
COC(=O)c1sccc1NC(=O)CSc1ccccc1NS(=O)(=O)c1ccc(Br)cc1 | -4 | 0 | 46* | 1 | 99 | 4 | 50* | 15*
Cc1ccccc1C(=O)/C=C1\NC(=O)CS1 | -6 | 0 | 1 | 6.3* | 103 | -3 | . | . | MsrA inh confirm=6.6*
CCOC(=O)CC[C@@]1(C(=O)OCC)C[C@@H](CC(=O)N2CCN(C(=O)c3ccco3)CC2)C(=O)N2CCCC=C21 | . | . | 3 | . | . | . | . | .
CCCCc1c(-c2ccccc2OC)ncn1Cc1cc(F)cc(F)c1 | . | . | -2 | 1 | . | . | . | .
O=C(NN=Cc1c(F)cccc1F)c1ccccc1NS(=O)(=O)c1cccs1 | -3 | 2 | 38* | 0 | 96 | 1 | 21 | 4.6*
COc1cc(NS(=O)(=O)c2ccc(NC(=S)NC(C)=O)cc2)nc(OC)n1 | -1 | . | 11 | 1 | 109 | 1 | . | .
O=C(O)c1ccc(/C=N/NC(=O)c2cc3ccccc3cc2O)cc1 | -8 | 1 | 47* | 5.0* | . | 3 | 23 | 7.6* | MsrA inh confirm=3
CCc1cc(C(=O)O)c(NC(=O)/C=C/c2ccc(OC)c(OC)c2)s1 | -6 | 3 | 56* | 5.6* | 96 | -2 | 40* | 9.9* | MsrA inh confirm=4.9*
COc1ccccc1NS(=O)(=O)c1ccc(N/N=C/c2ccccc2OCC(=O)O)c([N+](=O)[O-])c1 | -4 | 31 | 92* | 5.4* | 81 | 19 | 90* | 67* | MsrA inh confirm=3
COc1ccc(-c2nc3cc(C)c(Br)c(C)n3c2Cc2ccccc2)cc1OC | -3 | . | 6 | 1 | . | 2 | . | .
COC(=O)c1ccc2nc(-c3ccc(OC)c(OC)c3)c(Cc3ccccc3C(F)(F)F)n2c1 | . | . | 6 | 0 | . | . | . | .
O=C(O)CC/C(=N\Nc1ccc(S(=O)(=O)N2CCCC2)cc1[N+](=O)[O-])c1cccs1 | -4 | 26 | 71* | 4.8* | 100 | 12 | 60* | 22* | MsrA inh confirm=5
C=CCNc1nc(N)c([N+](=O)[O-])c(NCCO)n1 | -5 | -1 | 0 | 5.0* | . | 4 | . | . | MsrA inh confirm=4.8*
CCN(CC)S(=O)(=O)c1ccc(N/N=C/c2ccccc2OCC(=O)O)c([N+](=O)[O-])c1 | -10 | 24 | 75* | 5.6* | 104 | 9 | 75* | 36* | MsrA inh confirm=2
COc1ccccc1OCC(=O)Nc1cc(NC(=O)COc2ccccc2OC)cc(C(=O)O)c1 | -2 | 2 | 46* | 0 | 110 | -4 | 11 | 2
O=C(N/N=C/c1ccc2c(c1)OCO2)c1cccs1 | -10 | 0 | 3 | 6.1* | 92 | -4 | . | . | MsrA inh confirm=5
Cc1cc(C)n2[nH]c(=O)cc2n1 | 2 | -2 | 1 | 0 | 107 | 4 | . | .
COCc1cc(C)n(CC(=O)N/N=C/c2ccc(-c3ccc(Cl)c(C(=O)O)c3)o2)c(=O)c1C#N | -6 | 2 | 38* | 9.1* | 83 | 6 | 41* | 14* | MsrA inh confirm=9.7*
COc1ccc(C2CC(c3ccccc3)=NN2c2ccc(/C=N/NC(=O)c3ccncc3)cc2)cc1 (stereo unspecified) | -1 | -2 | 4 | 0 | 100 | -6 | . | .
Cc1csc(N=Nc2ccc(N(C)C)cc2)[n+]1[O-] | -3 | 19 | 6 | 0 | 101 | -14 | . | .

Screens as filed in PubChem BioAssay.
